# Compound activity (PubChem BioAssay)
# PP5 primary – inhibitors of human protein phosphatase 5 (PP5) | purified PP5c, OMFP substrate fluorescence | 320,000 compounds, 0.18% hits | P53041 | AID 1987 | inhibition, % at 6.7 µM;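 active = inhibition above the campaign's mean inhibition across all tested compounds plus 3 SD, cut at about 9.5% in these data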
# Target sequence (P53041 whole entry, looked up): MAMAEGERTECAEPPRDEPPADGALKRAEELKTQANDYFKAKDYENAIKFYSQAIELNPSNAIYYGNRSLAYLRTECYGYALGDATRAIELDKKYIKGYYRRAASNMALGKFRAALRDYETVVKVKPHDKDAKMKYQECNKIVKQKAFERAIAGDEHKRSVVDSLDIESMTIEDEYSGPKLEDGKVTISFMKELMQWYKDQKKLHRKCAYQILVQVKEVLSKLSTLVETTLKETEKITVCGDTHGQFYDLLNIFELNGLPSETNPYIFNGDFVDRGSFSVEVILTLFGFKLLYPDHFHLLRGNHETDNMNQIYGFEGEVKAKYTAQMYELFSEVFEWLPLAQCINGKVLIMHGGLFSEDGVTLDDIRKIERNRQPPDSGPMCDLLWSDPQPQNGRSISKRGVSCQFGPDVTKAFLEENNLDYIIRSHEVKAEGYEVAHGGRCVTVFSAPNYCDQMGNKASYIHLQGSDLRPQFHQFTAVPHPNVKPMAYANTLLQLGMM
# PAFAH1B3 FP inh – inhibitors of human PAFAH1B3. recombinant PAFAH1B3, FP-rhodamine probe, fluorescence polarization. inhibition, % at 3.39 µM. Q15102. 340,000 compounds, 0.28% hits;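 active = inhibition above the screen-wide average of all tested compounds plus 3 SD, cut at about 25% in these data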
# Fh CTSL1 inh – counter-screen for PFM18AAP inhibitors: inhibitors of F. hepatica cathepsin L1 | recombinant F. hepatica cathepsin L1, Z-Leu-Arg-MCA fluorescence | inhibition, % at 5.96 µM | 300,000 compounds, 0.49% hits | AID 1906;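 active = inhibition above the mean of all tested compounds plus 3 SD, set per screening campaign, cut at about 17% in these data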
# PAFAH2 inh – PAFAH2 (human) inhibition; inhibition, % at 3.39 µM; 340,000 compounds, 0.99% hits; recombinant PAFAH2, FP-rhodamine activity probe, fluorescence polarization; Q99487;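 active = inhibition above the mean over all tested compounds plus 3 SD, cut at about 30% in these data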;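 note: inhibitors block probe labeling of enzyme so polarization drops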
# pPAFAH inh – pPAFAH (human) enzyme inhibition. recombinant pPAFAH, FP-rhodamine probe fluorescence polarization. Q13093. inhibition, % at 3.39 µM. 330,000 compounds, 1.5% hits;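 active = inhibition above the mean inhibition across the screen plus 3 SD, cut at about 25% in these data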;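 note: inhibitors block binding of the rhodamine activity-based probe so polarization drops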
# PAFAH1B2 inh – PAFAH1B2 (human) inhibition | recombinant PAFAH1B2, FP-rhodamine activity probe, fluorescence polarization | 340,000 compounds, 1.2% hits | P68402 | inhibition, % at 3.39 µM;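 active = inhibition above the mean of all tested compounds plus 3 SD, cut at about 24% in these data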
# Numbers stand for hits; . = inactive; / = not tested or not shown. A selection: hits, their analogues and other compounds. The true share with any hit is near 3%.
SMILES,PP5 primary,PAFAH1B3 FP inh,Fh CTSL1 inh,PAFAH2 inh,pPAFAH inh,PAFAH1B2 inh
N/C(=N\OC(=O)CCc1ccccc1)c1cccc(Br)c1,.,.,.,.,.,66.5
Cc1ccc(C2C(C#N)=C(N)SC(N)=C2C#N)o1,.,/,.,/,29,/
CCCN(CC(=O)Nc1ccccc1C)C(=O)C1CC(=O)N(Cc2ccccc2)C1 (configuration not stated),.,.,.,.,.,.
CC(C)c1ccc(/C=N/n2c(-c3ccccc3)n[nH]c2=S)cc1,.,.,.,.,25,.
CCOC(=O)CN1CCC(c2cc(-c3ccc(Cl)cc3)n[nH]2)CC1,.,.,.,.,31,.
Brc1cccc(-c2cnco2)c1,.,.,18,.,.,.
CCN(Cc1ccccc1)c1ccc(N=Nc2nn(C)c(C)c2[N+](=O)[O-])cc1,.,.,.,.,25.0,61.6
CC(C)CNC(=O)COC(=O)c1ccc([N+](=O)[O-])cc1Cl,.,.,.,.,29,.
CCOc1cc2[nH]c(=O)n(CCCC(=O)NCc3ccc(OC)cc3)c(=O)c2cc1OCC,.,.,.,.,.,32
CCC1=C(OC(=O)N(CC)CC)N2C(=O)OC(=NCC3CC3)[C@]2(Cc2ccccc2)[C@H]2C1=CC[C@H]1C(=O)N(c3ccccc3)C(=O)[C@H]12,.,.,.,.,.,.
O=C1C2CCCCN2C(=O)N1CCCCN1CCN(c2cccc(Br)c2)CC1 (configuration not stated),.,.,.,.,28,.
O=C(CSc1nc2ccccc2s1)Nc1cc(S(=O)(=O)N2CCOCC2)ccc1O,.,.,.,84,.,87
Cc1nc2cc(C(=O)OCC(=O)NC3CCS(=O)(=O)C3)ccc2n1-c1ccccc1 (configuration not stated),.,.,.,.,.,.
O=S(=O)(O)c1cc(Cl)cc(N=Nc2ccc(O)cc2O)c1O,/,26,/,35,/,42
Cc1cc(Oc2cccc3c2S(=O)(=O)N(C2CCCC2)CC(COCc2ccccc2)O3)cc(C)c1C (configuration not stated),/,.,/,.,/,.
CC(C)N(C(=O)CN(C#N)c1nc(N(C)C)nc(N(C)C)n1)c1ccccc1,.,.,.,.,.,.
COc1cc(Cl)cc(C(c2c(C(=O)O)[nH]c3ccccc23)c2c(C(=O)O)[nH]c3ccccc23)c1O,.,.,.,.,.,83.3
COc1ccccc1CNC(=O)COC(=O)c1ccncc1,/,.,/,.,.,.
O=[N+]([O-])c1cccc(-c2nc(-c3cccs3)c(-c3cccs3)[nH]2)c1,.,.,.,.,28,.
Cc1ccc(N(CC(=O)N(C)Cc2ccccc2)S(C)(=O)=O)cc1C,.,.,.,.,.,.
O=C(/C=C/c1ccc(S(=O)(=O)NCc2ccco2)cc1)NCc1cccc(Cl)c1,.,.,.,.,29,.
O=C(c1cccc(S(=O)(=O)NCc2ccccc2)c1)N1CCCCC1,.,.,.,.,.,.
Cc1ccc(-n2c(Cc3cccn3C)nnc2SCC(N)=O)cc1,.,.,.,.,.,.
O=C1/C(=C\c2ccco2)SC(=S)N1C1CCCCC1,.,/,.,/,32.6,/
CCCC(O)(c1ccc(CC)cc1)C(CN1CCOCC1)c1ccccc1 (configuration not stated),/,.,/,.,/,.
SMILES,PP5 primary,PAFAH1B3 FP inh,Fh CTSL1 inh,PAFAH2 inh,pPAFAH inh,PAFAH1B2 inh
O=C(O)CCn1cc(C2CC(c3ccccc3)=NN2c2ccccc2)c(-c2ccccc2)n1 (configuration not stated),.,.,.,.,27,.
Cc1cc(C(C)(C)C)cc(S(=O)(=O)Nc2cccc(C(=O)O)c2)c1C,.,.,.,.,.,30
Cc1nn(CC(=O)Nc2ccc(N3CCOCC3)cc2)c(C)c1Cl,.,.,.,.,.,.
O=C(CSc1nnc(NC2CC2)s1)NN1C(=O)NC2(CCCCC2)C1=O,.,.,/,.,.,.
Cc1cc(C(=O)NNC(=O)[C@H](C)NC(=O)c2ccc(Br)cc2)c(C)o1,/,.,/,.,.,.
CC(NC(=O)CN1C(=O)c2ccccc2C1=O)c1ccccc1 (configuration not stated),.,.,.,.,.,.
Cc1ccc(S(=O)(=O)Nc2ccc(Cl)cc2C(=O)c2ccccc2)cc1,.,.,.,.,.,27
CN(C)c1ccc(C(=O)c2ccc(O)cc2O)cc1,.,.,.,.,.,.
Cc1nn(CC(C)C(=O)N2CCN(S(=O)(=O)c3ccc(Cl)cc3)CC2)c(C)c1C (configuration not stated),.,.,.,.,.,26
Cc1cccc(N2CCN(C(=O)c3cccc(S(=O)(=O)N4CCOCC4)c3)CC2)c1C,/,.,/,.,/,.
Cc1ccc(C(=O)c2sc(Nc3ccccc3)c(C#N)c2N)cc1,.,.,.,.,.,.
CCCOc1cc(NCc2ccccc2)c2ncn(C(C)C)c2c1,.,.,/,.,25,.
COc1ccc(C2CC(c3ccccc3)=NN2C(=O)COC(=O)C2(C)CC2(Cl)Cl)cc1 (configuration not stated),.,.,.,.,.,.
Cc1oc(=O)c(NC(=O)c2cccc(Cl)c2)cc1C(=O)c1ccccc1,.,.,55,.,.,.
CCC(OC(=O)c1nsc(Cl)c1Cl)C(=O)NCc1cccs1 (configuration not stated),.,.,.,.,28,.
CC(=O)Oc1cccc(N2C(=O)c3ccc(C(=O)O)cc3C2=O)c1,.,.,.,.,.,.
O=c1c2cc(NC(=S)NC3CCCC3)ccc2nc2n1CCCCC2,.,.,.,.,.,.
CC(C)CN(C(=O)c1ccc(C(F)(F)F)cc1)c1c(N)n(CC(C)C)c(=O)[nH]c1=O,.,.,.,.,.,.
O=C(NCc1ccccc1)/C(=C/c1ccco1)NC(=O)c1ccco1,.,.,28,.,.,.
Cc1cc([N+](=O)[O-])cc2c1NC(c1ccccn1)C1CC=CC21 (configuration not stated),.,.,.,.,.,.
Cn1cnnc1Sc1ccc(/C=C(\CCC(=O)O)c2nc3ccccc3s2)cc1[N+](=O)[O-],.,.,.,.,.,26
O=C(NCc1cccnc1)c1ccc(-c2cccc(Cl)c2Cl)o1,.,.,.,.,.,.
CCOc1ccc2nc(N/C(N)=N/C(=S)Nc3cccc(OC)c3)nc(C)c2c1,.,.,23,.,.,.
O=C(O)c1[nH]c2ccccc2c1C(c1c(F)cccc1Cl)c1c(C(=O)O)[nH]c2ccccc12,.,.,.,.,.,48.7
Cc1cccc(C)c1NS(=O)(=O)c1c(C(=O)N2CCCCC2)c(C)n(C)c1C,.,.,.,.,.,.
